Compounds with a hit are over-represented: about 31% of the library has one in this group of screens.
CYP2C19 activ: human CYP2C19 activators, primary screen, biochemical, luminescence; Cytochrome P450 2C19 (Homo sapiens), P33261; recombinant CYP2C19, luciferin-H EGE luminescence; stronger effect = higher value; 0 = fully inhibited enzyme, 1 = untreated enzyme; activation factor at 5 µM; 96,000 tested, under 10 active; AID 1025, 2008;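 active = activation factor of at least 2 at 5 µM in the primary screen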
CYP2C19 inhib: blockers of cytochrome P450 2C19 activity – biochemical, luminescence, ADME assay, primary screen; P33261; inhibition, % at 5 µM; 96,000 compounds, 21% hits; CYP2C19 Supersomes, luciferin-H EGE luminescence, 30 min;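 active = CYP2C19 inhibition above a set limit at 5 µM in the primary screen, cut at about 50% in these data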
CYP2C9 inhib: blockers of cytochrome P450 2C9 activity – biochemical, luminescence, ADME assay, primary screen; inhibition, % at 5 µM; CYP2C9 Supersomes, luciferin-H conversion; 96,000 compounds, 20% hits;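 active = blocking of liver enzyme CYP2C9 beyond about 50% at 5 µM, limit read from the data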
CYP2C9 act: human CYP2C9 activators, primary screen, biochemical, luminescence. Cytochrome P450 2C9 (Homo sapiens), P11712. recombinant CYP2C9, luciferin-H conversion; stronger effect = higher value; factor 1 = untreated enzyme, 0 = blocked. activation factor at 5 µM. 96,000 compounds, 1.4% hits;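 active = activation factor of 2 or more for CYP2C9 at a 5 µM dose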
Of the large screens only hits and unclear results are named; the others gave an inactive call.

CCN(CC)S(=O)(=O)c1cccc(NC(=O)C2SC(=Nc3ccc(C)cc3C)C(C(=O)NC(C)COC)=C2N)c1 (stereo not given)	CYP2C9 inhib 83
CCOC(=O)CSC1=C(C#N)C(c2ccc3c(c2)OCO3)CC(=O)N1 (stereo not given)	none
CCCCOc1ccc(/C=N/NC(=O)c2csc(C)c2C)cc1	CYP2C19 inhib 65, CYP2C9 inhib 60
OCCN1CCN(c2ncnc3ccc(Br)cc23)CC1	none
CCN1CCN(c2ccc(NC(=O)c3cccnc3)cc2Cl)CC1	none
COc1ccc(OC)c(C2=NOC(C(=O)Nc3cccnc3)C2)c1 (stereo not given)	CYP2C19 inhib 76.4, CYP2C9 act 2
COc1ccc2nc(N3CCC(O)CC3)c(C#N)cc2c1	CYP2C19 inhib 63.1
O=C(O)C1CC(=O)N(c2ccc(Br)cc2)C1 (stereo not given)	none
O=S(=O)(N1CCOCC1)n1c(Cc2ccccc2)nc2ccccc21	CYP2C19 inhib 75
CN=C1c2ccccc2CN1c1cccc(C(=O)OC)c1	none
CCC1C(O)=C(c2ccccn2)C(=N)N1c1ccccc1 (stereo not given)	none
CCOC(=O)/C(=C\Nc1ccc(OC(F)(F)F)cc1)Sc1ncc(C(F)(F)F)cc1Cl	none
N#CC1=C(N)Oc2n[nH]c(-c3cccs3)c2C1c1cccnc1 (stereo not given)	CYP2C19 inhib 70, CYP2C9 inhib 69
O=C(CCc1ccc(S(=O)(=O)N2CCCCC2)cc1)c1nnc(-c2ccccc2)o1	CYP2C19 inhib 74.1
Cn1c(SCc2cc(=O)[nH]c3ccccc23)nnc1-c1ccc(Br)cc1	CYP2C19 inhib 51
c1ccc(CN(Cc2ccco2)C(c2ccncc2)c2nnnn2C2CCCC2)cc1 (stereo not given)	CYP2C19 inhib 98, CYP2C9 inhib 98
COc1ccc(OC)c(N(CC(=O)Nc2ccccc2)S(C)(=O)=O)c1	CYP2C19 inhib 74.3
O=C1NC(Nc2nccs2)(C(F)(F)F)C(=O)N1CCc1ccccc1 (stereo not given)	CYP2C19 inhib 89.1, CYP2C9 inhib 85.3
CC1(C)Cc2c(ccc3ccccc23)C(=O)N1	none
CNC(=S)N1CCN(c2ccc([N+](=O)[O-])cc2)CC1	none
CCOC(=O)C(C)Oc1ccc(C2NC(=O)NC(C)=C2C(C)=O)cc1Br (stereo not given)	CYP2C9 inhib 72
CCCn1c(C)cc(C(=O)COC(=O)c2ccc(Cl)c(S(=O)(=O)N3CCCC3)c2)c1C	none
CC(=O)Nc1nc(=S)ss1	none
Nc1n[nH]c(S(=O)(=O)CCCc2ccccc2)n1	CYP2C19 inhib 69.9
CCCn1c(SCC(=O)c2cc(C)c(C)cc2C)n[nH]c1=O	CYP2C9 inhib 74
Cc1ccc(OCCn2cnc3c(N)ncnc32)cc1	none
COc1ccccc1Nc1nc(N)nc(CSCCO)n1	none
CCOc1cccc(C2C(C(=O)c3ccco3)=C(O)C(=O)N2Cc2ccncc2)c1 (stereo not given)	none
S=c1nc(C2CCCCC2)[nH][nH]1	none
CCSc1nnc(NC(=O)c2cccc(OCc3c(C)noc3C)c2)s1	CYP2C19 inhib 88.1, CYP2C9 inhib 86.3
CCOc1cc(C(N)=O)cc(Br)c1OCC	none
COc1ccc(S(=O)(=O)N2CCC(C(=O)Nc3cccc(Cl)c3)CC2)cc1OC	CYP2C19 inhib 52.9
Cc1cc(C)nc(Sc2c(C)nn(-c3ccccc3)c2C)n1	CYP2C19 inhib 91.3
CCCN1CCC(N2CCN(c3cccc(C(F)(F)F)c3)CC2)CC1	none
COc1ccc(C2C3=C(CC(C)(C)CC3=O)Oc3ncn(Cc4ccco4)c(=N)c32)cc1 (stereo not given)	none
O=S1(=O)c2cccc3cccc(c23)N1Cc1ccc(-c2nnco2)cc1	CYP2C19 inhib 68, CYP2C9 inhib 53
CCN(CC)CC(C(=O)N(CC)CC)P(=O)(c1ccccc1)c1ccccc1 (stereo not given)	none
O=C(CCN1CCCCCC1)Nc1cccc(F)c1	none
c1ccc(-c2nnc(CN3CCCc4ccccc43)o2)cc1	CYP2C19 inhib 77.9, CYP2C9 inhib 76.2
COc1ccc(/C=N/NS(=O)(=O)c2ccccc2)cc1OS(=O)(=O)c1ccccc1	CYP2C9 inhib 93.5

Bioassay records (PubChem BioAssay)
